Assay outcomes (PubChem BioAssay)
Sampled rows, rich in hits. Any-hit rate of the full collection: about 27%.
CYP2C19 act: cytochrome P450 2C19 (human) activation; P33261; recombinant CYP2C19, luciferin-H EGE luminescence; stronger effect = higher value; 0 = fully inhibited enzyme, 1 = untreated enzyme; activation factor at 5 µM; 96,000 tested, under 10 active; AID 1025;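 active = activation factor of at least 2 at 5 µM in the primary screen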;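 also: 0 = wells with 2.5 mM tranylcypromine and 1 = vehicle-only wells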
Cav32 inh: inhibitors of human Cav3.2 T-type calcium channel. O95180. Cav3.2-expressing cells, Fluo-4 calcium fluorescence FDSS; stronger effect = lower value. B-score at 10 µM. 4% of 100,000 active. AID 449739;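 active = single-dose well whose peak fluorescence ratio is a statistical outlier from its plate by either plate-standardised score or position-corrected B-score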
CYP2C9 activ: CYP2C9 (human) activation | 1.4% of 96,000 active | activation factor at 5 µM | recombinant CYP2C9, luciferin-H conversion, luminescence; stronger effect = higher value; factor 1 = untreated enzyme, 0 = blocked | AID 1024 | P11712;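 active = activation factor of 2 or more for CYP2C9 at a 5 µM dose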;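 also: 0 = sulfaphenazole-blocked wells and 1 = vehicle-only wells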
Target sequence (P11712 whole entry, looked up): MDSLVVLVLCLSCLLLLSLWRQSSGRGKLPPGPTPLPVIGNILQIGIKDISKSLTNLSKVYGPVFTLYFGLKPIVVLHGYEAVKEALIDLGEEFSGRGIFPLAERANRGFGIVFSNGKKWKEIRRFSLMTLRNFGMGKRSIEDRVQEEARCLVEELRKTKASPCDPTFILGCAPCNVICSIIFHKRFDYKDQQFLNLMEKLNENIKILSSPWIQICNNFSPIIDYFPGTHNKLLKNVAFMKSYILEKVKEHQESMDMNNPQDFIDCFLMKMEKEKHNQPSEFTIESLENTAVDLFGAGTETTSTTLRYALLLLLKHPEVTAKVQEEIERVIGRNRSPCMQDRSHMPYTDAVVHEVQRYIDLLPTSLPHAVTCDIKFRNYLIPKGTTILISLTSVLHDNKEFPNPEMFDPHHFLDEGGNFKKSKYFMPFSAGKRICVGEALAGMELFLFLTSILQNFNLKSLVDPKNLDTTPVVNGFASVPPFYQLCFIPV
CYP2C19 inh: blocks human cytochrome P450 2C19 | 21% of 96,000 active | inhibition, % at 5 µM | P33261 | AID 778 | CYP2C19 Supersomes, luciferin-H EGE luminescence, 30 min;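 active = CYP2C19 inhibition above a set limit at 5 µM in the primary screen, cut at about 50% in these data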;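 also: plate controls were negative control wells for no effect and 2.5 mM tranylcypromine positive control for full effect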
CYP2C9 inhib: inhibitors of human CYP2C9 | CYP2C9 Supersomes, luciferin-H conversion, luminescence | P11712 | 20% of 96,000 active | inhibition, % at 5 µM;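 active = blocking of liver enzyme CYP2C9 beyond about 50% at 5 µM, limit read from the data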
* hit, by the source's call; . = no result given.

SMILES	CYP2C19 act	Cav32 inh	CYP2C9 activ	CYP2C19 inh	CYP2C9 inhib
Cc1cccc(C)c1OC1(c2ccccc2)OC(=O)c2ccccc21 (centres undefined)	0.2	-6.62*	0.3	81.5*	69.2*
Clc1ccc(-c2noc(CN3CCCC3)n2)cc1	0.4	-0.539	1	55.0*	3.5
COc1cc(Nc2nnc(C)s2)c(Cl)cc1Cl	0.8	-0.3	0.9	20.8	8.8
COc1ccc(NC(=O)CS(=O)CC(=O)NC2CCCc3ccccc32)cc1 (centres undefined)	1	-1.08	1	-1.8	4.5
Cc1ccc2[nH]c3c(c2c1)CCc1cn[nH]c1-3	0.3	.	0.1	70.3*	87.5*
Cc1ccc(NC(=O)CSCC(N)=O)cc1C	0.9	0.581	1.1	11.7	-13.7
Cc1nc(CNS(=O)(=O)c2ccccc2F)cs1	.	0.234	.	.	.
CCOC(=O)c1ccc(-n2c(C)nc3ccccc3c2=O)cc1	0.7	-0.0451	1	29.9	-1.5
Cc1cccc(C(=O)O/N=C2/CC3CCC2(C)C3(C)C)c1 (centres undefined)	.	-3.12	.	.	.
O=C(Oc1cccc(NC(=O)c2ccccc2Cl)c1)c1ccc([N+](=O)[O-])cc1	0.9	-1.83	0.7	13.1	25.3
COC(=O)c1ccc(/C=N/OCC(=O)NC2CCCCCCC2)cc1	0.8	-2.95	0.4	15.6	64.7*
C=CCNC(=O)C1CC(=O)N(c2ccc(OCC(=O)Nc3ccccc3)cc2)C1 (centres undefined)	0.8	-0.0942	0.4	18.7	55.1*
COc1ccc2cc(CN(CC3COCCO3)S(=O)(=O)c3ccccc3)c(=O)[nH]c2c1 (centres undefined)	1	0.602	0.2	3.1	84.9*
N#Cc1c(-c2ccccc2)nc(N2CCCCCC2)[nH]c1=O	0.9	-0.639	0.8	10.9	17.4
CC(=O)N(CCC(Cc1ccccc1)c1ccc2c(c1)OCO2)Cc1ccccc1F (centres undefined)	0.1	.	0	87.7*	95.9*
Cc1cccc(C)c1N(CC(O)Cn1c2ccccc2c2ccccc21)S(C)(=O)=O (centres undefined)	0.2	-2.92	0.3	80.0*	72.3*
O=C(Nc1ccc(Br)cc1)C1CCCN1S(=O)(=O)c1cccs1 (centres undefined)	0	-0.636	0.1	95.6*	90.4*
COc1ccc(C(c2c(O)ccc3ccccc23)N2CCOCC2)c(OC)c1 (centres undefined)	0.1	.	0.1	86.9*	92.7*
O=C(OCc1cc(=O)n2cc(Br)ccc2n1)C1COc2ccccc2O1 (centres undefined)	1	-0.978	0.9	-4.5	9.5
O=C(COC(=O)Cc1ccsc1)NCC1CCCCC1	0.4	1.08	0.9	56.9*	7.8
CCCc1cc(=O)oc2c3c(c4c(c12)OC(C)(C)C=C4)OC(C)C(C)C3O (centres undefined)	.	-6.76*	.	.	.
CCOC(=O)c1c(C)n(OC)c2ccc3c(no[n+]3[O-])c12	0.5	-0.0527	0.6	45.7	43.2
Cc1nc2c(C(=O)NCc3ccccc3Cl)c[nH]n2c(=O)c1Cl	0.7	-2.99	0.1	29.7	92.1*
O=C(CN(Cc1ccco1)C(=O)CCC(=O)Nc1ccccn1)NCCc1ccccc1	0.3	-0.984	0.4	68.7*	57.9*
COc1ccccc1N1CCN(C(=O)c2cc(-c3cccs3)on2)CC1	.	-1.5	.	.	.
SMILES	CYP2C19 act	Cav32 inh	CYP2C9 activ	CYP2C19 inh	CYP2C9 inhib
COc1ccc(NC(=O)C2CCCN(S(=O)(=O)c3ccc4c(c3)oc(=O)n4C)C2)c(OC)c1 (centres undefined)	0.5	0.438	0.6	51.4*	37.6
CCCN(N=Nc1cccc([N+](=O)[O-])c1)c1cccc([N+](=O)[O-])c1	0.9	-4.2*	0.3	11.4	73.5*
CCCCN1CC[C@H]2C=CC[C@@H](C(=O)Nc3ccccc3)[C@H]2C1=O	.	1.59	.	.	.
O=C(Nc1cccnc1)C1(c2ccc(Cl)cc2)CCCC1	0.2	-0.0593	0.7	80.6*	32.9
COc1ccc(-c2nc(Cn3c(SCc4ccccc4F)nc4ccncc43)c(C)o2)cc1	0	-0.121	0.3	96.7*	73.3*
Cc1ccc(C(C)C)c(OCCNC(=S)Nc2cccc3ccccc23)c1	0.1	-2.31	0.2	85.1*	84.0*
Cc1sc(N/N=C/C=C/c2ccccc2)nc1-c1ccccc1	0.9	-1.29	1.3	8.0	-29.8
Cc1cc(C(=O)CSc2nnc(-c3cccs3)o2)c(C)n1-c1ccccc1	0.3	-5.08*	0.1	66.4*	89.4*
Cc1c(NC(=O)COc2ncnc3c(Cl)cc(Cl)cc23)c(=O)n(-c2ccccc2)n1C	0.9	0.355	1	10.2	-1.1
Cc1ccccc1N1CCN(C(=O)CN2C(=O)c3ccccc3C2=O)CC1	0.8	0.593	0.9	16.6	11.8
COc1ccc(N=C(C)C2=C(O)COC2=O)cc1	0.9	0.0346	1	6.8	3.6
